Reference: PubChem BioAssay (Tox21)
Records with an inconclusive call do not appear. Where a call stands in place of a potency, no number is given. Calls of active or inactive are those of the source. Unless noted, calls follow the shape of the dose curve; as a rule, active = well fitted curve in the direction sought with a large enough effect in the repeat runs; inconclusive = weak or mixed curves; inactive = no such curve, though single readings can be large; an effect the other way counts as inactive or inconclusive.

How the values were obtained:
[1] = target: Estrogen receptor (Homo sapiens) (UniProt P03372); assay: qHTS assay to identify small molecule antagonists of the estrogen receptor alpha (ER-alpha) signaling pathway (AID 743069; active = well fitted curve in the direction sought with a large enough effect in the signal ratio in the repeat runs, not every such curve was filed as active; the % refers to the signal ratio)
How it was run: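 HEK293 cells stably carrying an ER-alpha-UAS-bla beta-lactamase reporter were pre-cultured overnight in 2% charcoal-stripped FBS medium. Test compounds in DMSO were added together with 17beta-estradiol for 18 hr at 37C. Read-out was fluorescence after 2 hr with LiveBLAzer B/G FRET substrate at room temperature.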

[2] = qHTS assay to identify small molecule antagonists of the estrogen receptor alpha (ER-alpha) signaling pathway - cell viability counter screen (AID 743074; calls by dose curve; also: nearly all actives have a fitted effect of over 45% in size)
[3] = target: Estrogen receptor (Homo sapiens) (UniProt P03372); assay: qHTS assay to identify small molecule agonists of the estrogen receptor alpha (ER-alpha) signaling pathway (AID 743075; calls by dose curve)
[4] = target: Estrogen receptor (Homo sapiens) (UniProt P03372); assay: qHTS assay to identify small molecule agonists of the estrogen receptor alpha (ER-alpha) signaling pathway using the BG1 cell line (AID 743079); also: nearly all actives have a fitted effect of over 20% in size
[5] = qHTS assay to identify small molecule antagonists of the estrogen receptor alpha (ER-alpha) signaling pathway using the BG1 cell line (AID 743080; calls by dose curve; also: series mostly up to about 70 µM; nearly all actives have a fitted effect of over 25% in size)
How it was run: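 Antagonist mode: compounds in DMSO were pinned onto BG1-Luc-4E2 cells alongside 17beta-estradiol agonist, incubated 21.5 h, and ERE-driven luciferase measured with ONE-Glo. Cytotoxicity was multiplexed using CellTiter-Fluor fluorescence.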

[6] = qHTS assay to identify small molecule antagonists of the estrogen receptor alpha (ER-alpha) signaling pathway using the BG1 cell line - cell viability counter screen (AID 743081);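 also: compound given together with 17beta-estradiol as the ER stimulus; series mostly up to about 70 µM; nearly all actives have a fitted effect of over 45% in size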
[7] = target: Aromatase (Homo sapiens) (UniProt P11511); assay: qHTS assay to identify aromatase inhibitors (AID 743083); also: series mostly up to about 70 µM; nearly all actives have a fitted effect of over 55% in size
[8] = qHTS assay to identify aromatase inhibitors - cell viability counter screen (AID 743084);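 also: cells stimulated with testosterone during compound exposure; nearly all actives have a fitted effect of over 55% in size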
[9] = target: Aryl hydrocarbon receptor (Homo sapiens) (UniProt P35869); assay: qHTS assay to identify small molecule that activate the aryl hydrocarbon receptor (AhR) signaling pathway (AID 743085);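 also: HG2L7.5c1 human HepG2 liver cells with stably integrated DRE-driven firefly reporter; series mostly up to about 70 µM; nearly all actives have a fitted effect of over 15% in size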
How it was run: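 HepG2 cells (HG2L7.5c1) stably carrying a firefly luciferase reporter driven by 20 dioxin responsive elements were exposed to compound for 24 h at 37C after a 5 h settling period; luminescence rise (ONE-Glo) indicated activation.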

[10] = qHTS assay to identify small molecule that activate the aryl hydrocarbon receptor (AhR) signaling pathway - cell viability counter screen (AID 743086);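 also: HepG2 liver cells carrying the AhR DRE luciferase reporter; series mostly up to about 70 µM; nearly all actives have a fitted effect of over 45% in size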
How it was run: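 HepG2-AhR-luc (HG2L7.5c1) cells, 4000/well, were preincubated 5 h at 37C, exposed to compound in qHTS format for 24 hr at 37C, then given CellTiter-Fluor for 30 min; viability was read as fluorescence in the reporter wells.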

[11] = target: Peroxisome proliferator-activated receptor gamma (Homo sapiens) (UniProt P37231); assay: qHTS assay to identify small molecule agonists of the peroxisome proliferator-activated receptor gamma (PPARg) signaling pathway (AID 743094; active = well fitted activation curve with a large enough effect in the signal ratio in the repeat runs, not every such curve was filed as active; the % refers to the signal ratio)
How it was run: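 Beta-lactamase FRET fluorescence was the read-out after a 1 h room-temperature substrate step, following 17 h compound treatment at 37C of HEK293H cells expressing a UAS-driven bla reporter responsive to PPARg.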

[12] = target: Peroxisome proliferator-activated receptor gamma (Homo sapiens) (UniProt P37231); assay: qHTS assay to identify small molecule antagonists of the peroxisome proliferator-activated receptor gamma (PPARg) signaling pathway (AID 743191; calls by dose curve; also: series mostly up to about 63 µM; nearly all actives have a fitted effect of over 30% in size)
How it was run: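 GeneBLAzer PPARg UAS-bla HEK293H cells carrying a UAS-driven beta-lactamase reporter were plated at 3000 cells/well, preincubated 5 h at 37C, then given compound for 17 h at 37C; LiveBLAzer B/G FRET substrate was read after 1 h at room temperature.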

[13] = qHTS assay to identify small molecule antagonists of the peroxisome proliferator-activated receptor gamma (PPARg) signaling pathway - cell viability counter screen (AID 743194); also: nearly all actives have a fitted effect of over 55% in size
How it was run: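 PPARg-UAS-bla HEK293H cells were plated, rested 5 h at 37 C, then treated with compounds plus rosiglitazone (50 nM final) for 17 h at 37 C; viability was then read by CellTiter-Glo luminescence after 30 min at room temperature.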

[14] = qHTS assay for small molecule agonists of the antioxidant response element (ARE) signaling pathway (AID 743202; active = well fitted activation curve with a large enough effect in the signal ratio in the repeat runs, not every such curve was filed as active; the % refers to the signal ratio; also: potency is read from the fitted curve at half-maximal effect)
How it was run: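 Read-out: LiveBLAzer B/G FRET substrate fluorescence after 2 h at room temperature, following 16 h compound treatment at 37 C of HepG2 cells carrying an ARE-driven beta-lactamase reporter.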

[15] = qHTS assay for small molecule agonists of the antioxidant response element (ARE) signaling pathway - cell viability counter screen (AID 743203; calls by dose curve; also: nearly all actives have a fitted effect of over 55% in size)
How it was run: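 HepG2 cells carrying ARE-driven beta-lactamase; 2,000 cells/well; 5 hrs plating; compound pinned from DMSO; 16 hrs 37C/5% CO2; CellTiter-Glo added; 30 min RT; luminescence.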

[16] = qHTS assay for small molecule activators of the heat shock response signaling pathway - cell viability counter screen (AID 743209); also: nearly all actives have a fitted effect of over 50% in size
How it was run: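 Luminescence from CellTiter-Glo, added after the beta-lactamase FRET read, gave the viability signal. Cells were HSE-bla HeLa treated with DMSO-dissolved compounds for 5 h at 37 C following overnight plating.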

[17] = qHTS assay to identify small molecule agonists of the peroxisome proliferator-activated receptor delta (PPARd) signaling pathway - cell viability counter screen (AID 743211); also: nearly all actives have a fitted effect of over 55% in size; also: potency is read from the fitted curve at half-maximal effect
How it was run: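 PPARd-bla HEK293H cells (UAS-beta-lactamase reporter) were treated with compounds for 17 h at 37 C. Viability was then read in the same wells by CellTiter-Glo luminescence after 30 min at room temperature.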

Chain of Estrogen receptor (Homo sapiens) (P03372 whole entry, looked up): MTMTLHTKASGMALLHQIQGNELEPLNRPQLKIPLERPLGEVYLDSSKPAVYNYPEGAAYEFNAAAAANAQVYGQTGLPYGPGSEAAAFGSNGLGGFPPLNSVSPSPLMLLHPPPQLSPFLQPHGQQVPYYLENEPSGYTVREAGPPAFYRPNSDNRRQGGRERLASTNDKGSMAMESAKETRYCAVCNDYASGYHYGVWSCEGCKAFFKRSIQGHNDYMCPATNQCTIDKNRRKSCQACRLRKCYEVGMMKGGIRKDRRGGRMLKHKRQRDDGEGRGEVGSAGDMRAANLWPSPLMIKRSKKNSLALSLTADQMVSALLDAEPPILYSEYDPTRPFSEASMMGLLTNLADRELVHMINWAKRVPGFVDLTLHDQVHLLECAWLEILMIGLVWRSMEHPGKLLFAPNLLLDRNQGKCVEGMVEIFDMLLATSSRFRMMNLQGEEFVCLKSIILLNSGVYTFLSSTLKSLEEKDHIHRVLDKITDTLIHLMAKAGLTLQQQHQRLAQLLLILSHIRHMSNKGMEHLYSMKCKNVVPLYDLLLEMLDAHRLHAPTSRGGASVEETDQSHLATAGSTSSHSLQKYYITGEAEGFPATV
Chain of Peroxisome proliferator-activated receptor gamma (Homo sapiens) (P37231 whole entry, looked up): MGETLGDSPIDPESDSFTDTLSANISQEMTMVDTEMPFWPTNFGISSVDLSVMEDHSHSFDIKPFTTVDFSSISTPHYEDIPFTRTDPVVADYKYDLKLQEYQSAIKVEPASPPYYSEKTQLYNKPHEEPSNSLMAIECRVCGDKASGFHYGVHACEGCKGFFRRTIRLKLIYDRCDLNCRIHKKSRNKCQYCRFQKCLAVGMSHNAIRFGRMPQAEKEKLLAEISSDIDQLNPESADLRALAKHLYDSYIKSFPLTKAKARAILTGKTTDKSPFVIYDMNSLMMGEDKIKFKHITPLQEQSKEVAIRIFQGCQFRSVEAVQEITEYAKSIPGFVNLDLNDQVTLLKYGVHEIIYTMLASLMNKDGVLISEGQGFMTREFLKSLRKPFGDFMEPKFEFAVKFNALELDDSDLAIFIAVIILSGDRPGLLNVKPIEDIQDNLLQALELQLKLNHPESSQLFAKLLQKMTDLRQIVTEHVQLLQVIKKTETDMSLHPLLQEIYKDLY
Chain of Aryl hydrocarbon receptor (Homo sapiens) (P35869 whole entry, looked up): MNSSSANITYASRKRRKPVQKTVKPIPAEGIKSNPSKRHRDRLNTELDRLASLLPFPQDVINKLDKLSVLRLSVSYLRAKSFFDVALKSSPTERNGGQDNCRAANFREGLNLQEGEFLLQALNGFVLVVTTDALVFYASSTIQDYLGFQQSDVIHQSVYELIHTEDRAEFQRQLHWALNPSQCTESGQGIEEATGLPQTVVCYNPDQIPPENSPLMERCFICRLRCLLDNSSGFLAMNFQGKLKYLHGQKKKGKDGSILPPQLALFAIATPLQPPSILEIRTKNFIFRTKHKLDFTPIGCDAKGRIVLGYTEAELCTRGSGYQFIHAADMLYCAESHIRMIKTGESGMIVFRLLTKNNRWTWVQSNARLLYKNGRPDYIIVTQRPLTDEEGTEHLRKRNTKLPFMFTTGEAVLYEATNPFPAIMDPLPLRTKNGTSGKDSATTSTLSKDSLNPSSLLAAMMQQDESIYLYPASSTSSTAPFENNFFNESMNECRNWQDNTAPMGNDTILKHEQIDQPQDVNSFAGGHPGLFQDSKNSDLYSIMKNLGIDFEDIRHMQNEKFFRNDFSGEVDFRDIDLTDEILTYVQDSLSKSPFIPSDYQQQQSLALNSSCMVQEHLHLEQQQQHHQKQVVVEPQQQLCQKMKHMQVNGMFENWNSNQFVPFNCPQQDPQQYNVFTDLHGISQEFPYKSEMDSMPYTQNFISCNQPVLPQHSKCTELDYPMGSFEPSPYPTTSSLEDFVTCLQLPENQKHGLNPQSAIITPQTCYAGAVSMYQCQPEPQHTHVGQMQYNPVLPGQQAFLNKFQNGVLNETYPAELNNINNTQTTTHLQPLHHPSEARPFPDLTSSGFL
Chain of Aromatase (Homo sapiens) (P11511 whole entry, looked up): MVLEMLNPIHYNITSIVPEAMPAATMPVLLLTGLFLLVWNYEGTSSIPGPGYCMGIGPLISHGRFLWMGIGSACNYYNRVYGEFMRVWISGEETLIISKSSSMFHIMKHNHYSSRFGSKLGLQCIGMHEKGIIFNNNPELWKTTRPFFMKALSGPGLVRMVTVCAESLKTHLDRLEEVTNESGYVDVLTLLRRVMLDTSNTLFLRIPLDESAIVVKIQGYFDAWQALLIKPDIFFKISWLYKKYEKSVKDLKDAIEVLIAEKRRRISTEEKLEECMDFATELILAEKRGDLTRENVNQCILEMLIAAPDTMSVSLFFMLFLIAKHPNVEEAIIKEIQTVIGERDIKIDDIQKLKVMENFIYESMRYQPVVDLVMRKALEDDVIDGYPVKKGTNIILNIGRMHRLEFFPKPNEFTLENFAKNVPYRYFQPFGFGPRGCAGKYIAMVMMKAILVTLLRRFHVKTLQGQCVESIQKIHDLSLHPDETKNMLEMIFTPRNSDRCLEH

Compound | Potency [1] | Potency [2] | Potency [3] | Potency [4] | Potency [5] | Potency [6] | Potency [7] | Potency [8] | Potency [9] | Potency [10] | Potency [11] | Potency [12] | Potency [13] | Potency [14] | Potency [15] | Potency [16] | Potency [17]
CC(C)(C)C1CCC(=O)CC1 | inactive | inactive | inactive | inactive | inactive | inactive | inactive | inactive | inactive | inactive | inactive | inactive | inactive | inactive | inactive |  | 
O=c1oc2cc(O)ccc2c2oc3cc(O)ccc3c12 |  |  |  |  |  | inactive | inactive |  |  | inactive |  |  | inactive | 20.8 µM (active) |  | inactive | inactive
COc1ccc2cc1Oc1ccc(cc1)C[C@H]1c3c(cc4c(c3Oc3cc5c(cc3OC)CCN(C)[C@@H]5C2)OCO4)CCN1C | inactive | inactive | inactive | inactive | inactive |  | inactive | inactive | inactive |  | inactive |  |  |  |  | inactive | 29.8 µM (active)
CCCc1ccc(OCC(=O)N2CCN(C(=O)COc3ccc(CCC)cc3OC)CC2)c(OC)c1 |  |  |  |  |  |  |  |  |  |  |  |  | inactive | 29.8 µM (active) | inactive | inactive | inactive
CCCCCC/C=C\CCCCCCCC(=O)O | inactive | inactive | inactive | inactive | inactive | inactive | inactive | inactive | inactive | inactive |  |  | inactive | inactive | inactive |  | inactive
